# Among all 39,000 compounds or so, about 3,300 (8.5%) were called active. Shown is part of a subset that was picked to be rich in actives.
# Test system: HepG2
# Experiment: cytotoxicity call (relative viability < 0.9)
# Settings: 10 µM
row,Structure (SMILES),cytotoxicity call
1,C[C@@H]1CN([C@@H](C)CO)C(=O)c2cc(NC(=O)CCN3CCOCC3)ccc2O[C@@H]1CN(C)Cc1ccncc1,inactive
2,O=C(C1=C[C@@H](c2csc3ccccc23)C[C@@H](OCc2ccc(CO)cc2)O1)N1CCN(Cc2ccc3c(c2)OCO3)CC1,active
3,C[C@@H]1CCCCO[C@@H](CN(C)S(=O)(=O)c2cn(C)cn2)[C@H](C)CN([C@@H](C)CO)C(=O)c2cc(N(C)C)ccc2O1,inactive
4,O=C(C[C@@H]1CC[C@H]2[C@@H](COC[C@@H](O)CN2Cc2ccccc2F)O1)N[C@H]1CCN(Cc2ccccc2)C1,inactive
5,C[C@H]1CCCCO[C@H](CN(C)Cc2ccncc2)[C@@H](C)CN([C@@H](C)CO)C(=O)c2cc(NC(=O)NC3CCCCC3)ccc2O1,inactive
6,CC(C)NC(=O)Nc1cccc2c1O[C@H](CN(C)S(=O)(=O)c1ccc(F)cc1)[C@@H](C)CN([C@H](C)CO)C2=O,inactive
7,C[C@@H]1CCCCO[C@@H](CN(C)CC2CC2)[C@@H](C)CN([C@H](C)CO)C(=O)c2cc(NC(=O)Nc3ccc(C(F)(F)F)cc3)ccc2O1,active
8,C[C@H](CO)N1C[C@H](C)[C@@H](CN(C)Cc2ccc(C(F)(F)F)cc2)OCCCC[C@H](C)Oc2ccc(NC(=O)Nc3ccc(F)cc3)cc2C1=O,inactive
9,C[C@@H]1CCCCO[C@@H](CN(C)S(=O)(=O)c2ccccc2)[C@H](C)CN([C@H](C)CO)C(=O)c2cc(NS(=O)(=O)c3ccc(Cl)cc3)ccc2O1,inactive
10,C[C@H](CO)N1C[C@H](C)[C@@H](CN(C)S(=O)(=O)c2cn(C)cn2)Oc2ncc(C#CCN(C)C)cc2C1=O,inactive
11,O=C(C[C@H]1C[C@H]2c3cc(NC(=O)NC4CCCC4)ccc3O[C@H]2[C@H](CO)O1)NCc1ccc2c(c1)OCO2,inactive
12,C[C@@H]1CN([C@H](C)CO)C(=O)Cc2cc(NC(=O)CCN3CCOCC3)ccc2O[C@@H]1CN(C)S(=O)(=O)c1ccccc1,inactive
13,COc1ccc(C[C@H](NC(=O)[C@H](C)NC(=O)CN2CCOCC2)C(=O)N[C@@H](Cc2ccccc2)C(=O)[C@@]2(C)CO2)cc1,active
14,C[C@H]1CN([C@@H](C)CO)C(=O)Cc2cc(NC(=O)Nc3ccc(C(F)(F)F)cc3)ccc2O[C@@H]1CN(C)Cc1ccc(C(=O)Nc2ccccc2N)cc1,inactive
15,COc1ccc(S(=O)(=O)Nc2ccc3c(c2)C(=O)N([C@@H](C)CO)C[C@H](C)[C@@H](CN(C)Cc2ccc(-c4ccccc4)cc2)O3)cc1,active
16,CC(=O)NCCCC[C@@H]1NC(=O)[C@@H]2C[C@H](C(=O)NCCCCN(C)C)[C@H](c3cccc(OCCO)c3)N2C1=O,inactive
17,C[C@@H]1CN([C@H](C)CO)C(=O)c2cc(NC(=O)CCN3CCOCC3)ccc2O[C@@H]1CN(C)C(=O)Nc1ccc2c(c1)OCO2,inactive
18,O=C([C@@H]1[C@@H](CO)[C@@H]2Cn3c(cccc3=O)[C@@H]2N1CC1CCCC1)N1CCOCC1,inactive
19,C[C@@H]1CN([C@H](C)CO)C(=O)c2cc(NC(=O)Nc3ccc(C(F)(F)F)cc3)ccc2O[C@H]1CN(C)S(=O)(=O)c1ccc(F)cc1,active
20,C[C@H]1CN([C@@H](C)CO)C(=O)c2cc(NC(=O)Nc3ccccc3)ccc2O[C@@H]1CN(C)Cc1ccc(Oc2ccccc2)cc1,active
21,C[C@@H]1CCCCO[C@@H](CN(C)S(=O)(=O)c2ccc(Cl)cc2)[C@H](C)CN([C@H](C)CO)C(=O)c2cc(NS(=O)(=O)c3ccccc3)ccc2O1,active
22,Cc1cc(C)nc(NS(=O)(=O)c2ccc(NC(=O)c3cccn(OCc4ccc(F)cc4)c3=O)cc2)n1,inactive

row,Structure (SMILES),cytotoxicity call
1,COc1ccc(S(=O)(=O)Nc2ccc3c(c2)C(=O)N([C@@H](C)CO)C[C@@H](C)[C@@H](CN(C)S(C)(=O)=O)OCCCC[C@@H](C)O3)cc1,inactive
2,COc1ccc(CN(C)C[C@H]2Oc3ccc(NS(=O)(=O)c4c(C)noc4C)cc3CC(=O)N([C@H](C)CO)C[C@H]2C)cc1,inactive
3,C[C@@H]1CN([C@H](C)CO)C(=O)c2cc(NS(=O)(=O)c3ccc(Cl)cc3)ccc2O[C@@H](C)CCCCO[C@H]1CN(C)S(=O)(=O)c1ccccc1,active
4,NCc1ccc2occc2c1,inactive
5,CC(/C=C/C(=O)NO)=C\c1ccccc1OCc1cn(-c2ccc(C[C@H]3C(=O)O[C@@H](Cc4ccccc4)[C@H]4[C@@H]5C=CCCC=C5CN43)cc2)nn1,inactive
6,C[C@@H]1CCCCO[C@H](CN(C)Cc2ccc(Cl)c(Cl)c2)[C@@H](C)CN([C@@H](C)CO)C(=O)c2cc(NC(=O)Cc3ccccc3)ccc2O1,inactive
7,C[C@@H]1CN([C@@H](C)CO)C(=O)c2cc(NC(=O)Nc3ccc4c(c3)OCO4)ccc2O[C@@H](C)CCCCO[C@@H]1CN(C)Cc1ccccc1,active
8,C[C@@H]1CN([C@H](C)CO)C(=O)Cc2cc(NC(=O)Cc3ccccc3)ccc2O[C@@H]1CN(C)Cc1ccc(-c2ccccc2)cc1,active
9,C[C@@H]1CN([C@@H](C)CO)C(=O)c2cc(NC(=O)c3ccncc3)ccc2O[C@@H](C)CCCCO[C@@H]1CN(C)C(=O)NC1CCCCC1,active
10,Cc1noc(C)c1S(=O)(=O)Nc1cccc2c1O[C@@H](CN(C)Cc1ccncc1)[C@@H](C)CN([C@@H](C)CO)C2=O,inactive
11,Nc1ccc2c(c1)nc(CO)n2CCO,inactive
12,C[C@H]1CN([C@@H](C)CO)S(=O)(=O)c2ccc(Br)cc2O[C@H]1CN(C)C(=O)Cc1ccccc1,active
13,Cc1ccc(C(=O)Oc2ccc(/C=N/c3cccs3)cc2)cc1,active
14,C[C@@H]1CN([C@H](C)CO)S(=O)(=O)c2ccc(C#Cc3ccncc3)cc2O[C@@H]1CN(C)C(=O)Nc1ccc2c(c1)OCO2,active
15,C[C@H]1CN([C@@H](C)CO)C(=O)c2cccc(NC(=O)c3ccc(-c4nccs4)cc3)c2O[C@@H]1CN(C)Cc1ccc(C(=O)Nc2ccccc2N)cc1,inactive
16,CC1CCN(S(=O)(=O)c2c[nH]cn2)CC1,inactive
17,C[C@H](CO)N1C[C@H](C)[C@@H](CN(C)S(=O)(=O)c2ccc(F)cc2)Oc2ccc(NS(C)(=O)=O)cc2C1=O,inactive
18,C[C@@H]1CN([C@@H](C)CO)C(=O)c2cc(NC(=O)Nc3ccc(F)cc3)ccc2O[C@@H](C)CCCCO[C@H]1CN(C)CC1CC1,inactive
19,C[C@@H]1CN([C@H](C)CO)C(=O)c2cc(NC(=O)Nc3ccc4c(c3)OCO4)ccc2O[C@H]1CN(C)Cc1ccc(Oc2ccccc2)cc1,inactive
20,Cc1noc(C)c1NC(=O)N(C)C[C@@H]1OCCCC[C@H](C)Oc2ccc(NS(=O)(=O)c3ccc(F)cc3)cc2C(=O)N([C@@H](C)CO)C[C@@H]1C,inactive
21,COCOc1ccc2cc(Br)ccc2c1-c1c(OCOC)ccc2cc(Br)ccc12,active
22,Fc1ccccc1[C@H]1Nc2ccc3ccccc3c2[C@H]2C=CC[C@@H]21,inactive

row,Structure (SMILES),cytotoxicity call
1,C[C@H]1CN([C@@H](C)CO)C(=O)c2cc(Br)cnc2O[C@@H]1CN(C)C(=O)Nc1ccc(F)cc1,inactive
2,C[C@@H]1CN([C@H](C)CO)C(=O)c2cccc(N(C)C)c2O[C@@H]1CN(C)S(C)(=O)=O,inactive
3,CCC(=O)Nc1ccc2c(c1)OC[C@H](C)N(C(=O)CN1CCOCC1)C[C@H](C)[C@@H](OC)CN(C)C2=O,inactive
4,C[C@@H]1CN([C@@H](C)CO)C(=O)c2cccc(NS(=O)(=O)c3cn(C)cn3)c2O[C@@H]1CN(C)S(=O)(=O)c1ccc(F)cc1,inactive
5,CCCCCCCCCCCCCCCC[N+](C)(C)CCN(Cc1ccc(OC)cc1)c1ncccn1,active
6,C[C@@H]1CN([C@H](C)CO)C(=O)c2cccc(NC(=O)C3CC3)c2O[C@H]1CN(C)Cc1ccc2c(c1)OCO2,inactive
7,C[C@@H]1CN([C@@H](C)CO)C(=O)c2cccc(NC(=O)c3ccc(-c4nccs4)cc3)c2O[C@H]1CN(C)Cc1ccc(C(F)(F)F)cc1,inactive
8,C[C@H]1CN([C@@H](C)CO)S(=O)(=O)c2ccc(C#CC3CCCC3)cc2O[C@@H]1CN(C)C(=O)Cc1ccncc1,inactive
9,CC(C)NCCCn1c(Sc2cc3c(cc2I)OCO3)nc2c(N)ncnc21,active
10,COc1ccc(CN(C)C[C@@H]2OCCCC[C@@H](C)Oc3ccc(NC(=O)Nc4ccc(F)cc4)cc3C(=O)N([C@@H](C)CO)C[C@@H]2C)cc1,inactive
11,C[C@H](CO)N1C[C@H](C)[C@@H](CN(C)Cc2ccc(C(=O)O)cc2)OCCCC[C@H](C)Oc2ccc(NS(=O)(=O)c3ccccc3)cc2C1=O,inactive
12,OCc1ncc[nH]1,inactive
13,COc1ccc(S(=O)(=O)N(C)C[C@H]2Oc3c(NS(=O)(=O)c4cn(C)cn4)cccc3C(=O)N([C@H](C)CO)C[C@@H]2C)cc1,inactive
14,Nc1ncnc2c1ncn2[C@H]1O[C@@H](CO)[C@H](O)[C@@H]1S,inactive
15,CNC(=O)C[C@H]1CC[C@@H]2[C@H](COC[C@H](O)CN2C(=O)Nc2ccc3c(c2)OCO3)O1,inactive
16,C[C@H](CO)N1C[C@H](C)[C@@H](CN(C)S(=O)(=O)c2ccc(C#N)cc2)OCc2cnnn2CCCC1=O,inactive
17,O=C(NCc1ccccc1)C1=C[C@H](c2ccc3c(c2)Cc2ccccc2-3)C[C@H](OCc2ccc(CO)cc2)O1,inactive
18,COc1ccc(NC(=O)N(C)C[C@H]2Oc3ccc(NC(=O)CCN4CCOCC4)cc3C(=O)N([C@H](C)CO)C[C@@H]2C)cc1,inactive
19,COc1ccc2c3c([nH]c2c1)[C@H](CO)N(Cc1ccncc1)C[C@]13CCN(CC1)Cc1ccc(cc1)-c1ccccn1,inactive
20,C[C@@H]1CN([C@H](C)CO)C(=O)c2cc(NS(=O)(=O)c3ccccc3)ccc2O[C@@H](C)CCCCO[C@H]1CN(C)C(=O)C1CCCCC1,inactive
21,C[C@@H]1CCCCO[C@@H](CN(C)C(=O)NC2CCCCC2)[C@@H](C)CN([C@@H](C)CO)C(=O)c2cc(NS(=O)(=O)c3ccc(F)cc3)ccc2O1,inactive
22,C[C@@H]1CN([C@@H](C)CO)C(=O)c2cc(NC(=O)Nc3ccc(C(F)(F)F)cc3)ccc2O[C@@H]1CN(C)CC1CCCCC1,active
